The results in this text go back to PubChem BioAssay.

A short description of assay [1]: glutamate transport activators, MN-1 cells, MN-1 cell line (AID 1612).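 Also: tested at 1 µM final; 0% = mean of DMSO vehicle wells on each plate; positive means more glutamate uptake than control and negative means less.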 The settings on record: MN-1 motor neuron cells, stronger effect = higher value.
Assay [2] is described as follows: GFP-Q80 aggregate reduction, neuronal-like cells, cell-based, NGF-treated PC12, GFPQ80 (AID 1614).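 Also: lower means fewer inclusions and 0 means no inclusions at all.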 As to conditions: PC12 NGF-treated GFP-polyQ80 inclusion reduction.
Assay [3] can be described thus: 75Q-TubH aggregate inhibition, S. cerevisiae, yeast (AID 1616). The settings on record: S. cerevisiae 75Q-TubH polyglutamine aggregation suppression; stronger effect = higher value.
Assay [4] in a line: compounds altering circadian rhythm period length – cell-based, LOPAC library, luminescence reporter (AID 2774).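 Also: values are relative to mean of DMSO wells on each plate.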 As to conditions: circadian reporter cells, at 7 µM, actives lie on both sides.
Assay [5] can be described thus: compounds altering viability of human ES cells (AID 493140).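 Also: cells exposed to compounds for four days before counting.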 The settings on record: human embryonic stem cell survival screen; stronger effect = higher value.
The subject of assay [6] is Hepatitis C virus NS3 helicase. Put plainly: blockers of NS3h binding to ssDNA – biochemical, fluorescence polarization, LOPAC1280 library, primary screen (AID 687035; in the data active = inhibition above about 37%). As to conditions: Purified HCV NS3 helicase, Cy5-dT15 ssDNA binding fluorescence polarization; stronger effect = higher value; concentration not given here.
A short description of assay [7]: compounds altering Cy5-DNA-NS3h complex signal – biochemical, LOPAC1280, artefact control for HCV NS3 helicase inhibitor project (AID 687037). The settings on record: Cy5-DNA-NS3h complex fluorescence interference counterscreen.
Assay [8] can be described thus: Wnt pathway potentiators raising nuclear beta-catenin – imaging, WNT3A-conditioned medium, mouse C2C12, NPC library, primary screen (AID 1117326; in the data active = nuclear beta-catenin stimulation mostly above about 4.2%, no sharp cut-off; inactive = mostly below about 10%). The settings on record: stronger effect = higher value.
Assay [9] can be described thus: P. berghei load reduction in hepatocytes – cell-based, HepG2, luciferase luminescence, HepG2 viability, primary screen (AID 624349; in the data active = parasite load remaining mostly below about 12%, no sharp cut-off; inactive = mostly above about 10%;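 also: 100% = mean of DMSO negative control wells on the same plate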). The settings on record: P. berghei liver stage in HepG2, luciferase luminescence, concentration not given here; parasite load remaining: stronger effect = lower value; viability: measured here: HepG2 viability without parasites.

Values joined by “and” are separate entries in the source; they are usually repeats but may differ in a detail not shown here. Equal entries are not always repeated. Active and inactive are the calls of the source. Unless noted, no rule for the calls is given here.

Consider `COc1ccc2[nH]cc(CCNC(C)=O)c2c1`, for which the glutamate uptake change in assay [1] was 7.67%. In assay [2], the inclusion score was 2. This molecule also came in with an aggregation suppression score in assay [3] of 1.76. Also, the period change in assay [4] was -0.21 h (inactive). Further, the survival in [5] is 15.4 (inactive). For the same molecule, the inhibition in assay [6] was -3% (inactive). In addition, in assay [7], the fluorescence ratio (interference) was 1 (inactive). Moreover, the nuclear beta-catenin stimulation in assay [8] (at 10 µM) was 0.2% (inactive); in [8] (stimulation, at 2 µM), -0.2%.

Consider `O=C(O)c1cccnc1Nc1cccc(C(F)(F)F)c1`, for which, in assay [1], the glutamate uptake change is 6.09%. This molecule had an inclusion score in assay [2] of 1. In assay [3], this molecule displayed an aggregation suppression score of 0.0604. Further, the period change in [4] was 0.085 h (inactive). The survival in assay [5] was 22.6 (inactive). Besides, the inhibition in [6] was -1% (inactive). In addition, in assay [7], the fluorescence ratio (interference) was 0.9 (inactive). The nuclear beta-catenin stimulation is 1.4% (inactive) in [8] (at 10 µM) and 0.9% in [8] (stimulation, at 2 µM).

Turning to `CCn1cc(C(=O)O)c(=O)c2cc(F)c(N3CCNC(C)C3)c(F)c21` (stereo not drawn), the glutamate uptake change in assay [1] is -4.22%. In [2], the inclusion score was found to be 2. In [3], this molecule displayed an aggregation suppression score of 1.06. Besides, in assay [4], the period change is -0.015 h (inactive). Also, the survival in assay [5] was 17.1 (inactive). For the same molecule, the inhibition in [6] is -1% (inactive). Moreover, the fluorescence ratio (interference) in assay [7] is 1 (inactive). The nuclear beta-catenin stimulation is 1.8% (inactive) in assay [8] (at 10 µM) and 1.2% in assay [8] (stimulation, at 2 µM).

For the molecule `CC(C)NNC(=O)c1ccncc1`, in assay [1], the glutamate uptake change is -13.1%. In [2], this molecule showed an inclusion score of 2. In addition, the aggregation suppression score in [3] was 1.22. Also, the period change in assay [4] was 0.33 h (inactive). The survival in assay [5] was 24.2 (inactive). For the same molecule, in assay [6], the inhibition was -3% (inactive). In addition, the fluorescence ratio (interference) in assay [7] is 0.9 (inactive). For the same molecule, the nuclear beta-catenin stimulation in [8] (at 10 µM) is 2.3% (inactive); in assay [8] (stimulation, at 2 µM) it was -0.3%.

On to `Cc1cc(C(C)(C)C)c(O)c(C)c1CC1=NCCN1`, for which, in [1], the glutamate uptake change is -22.6%. The molecule also showed an inclusion score in [2] of 2. The aggregation suppression score in [3] was determined as 1.13. Further, the period change in assay [4] was -0.09 h (inactive). Further, the survival in assay [5] is 18.8 (inactive). Further, the inhibition in assay [6] is -6% (inactive). For the same molecule, the fluorescence ratio (interference) in assay [7] was 0.9 (inactive). In addition, the nuclear beta-catenin stimulation in assay [8] (at 10 µM) was 1.6% (inactive); in assay [8] (stimulation, at 2 µM), 2.7%.

As for `CCC1(C)CC(=O)NC1=O` (stereo not drawn), in assay [1], the glutamate uptake change was -2.95%. Further, the inclusion score in assay [2] stood at 2. For the same molecule, the aggregation suppression score in assay [3] came to 1.06. The period change in assay [4] is 0.01 h (inactive). The survival in assay [5] is 28.8 (inactive). Besides, the inhibition in assay [6] was 0% (inactive). Moreover, the fluorescence ratio (interference) in assay [7] is 1 (inactive). Besides, the nuclear beta-catenin stimulation was 0.2% (inactive) in assay [8] (at 10 µM) and -0.3% in [8] (stimulation, at 2 µM).

As to `NC(=O)c1ncn([C@@H]2O[C@H](CO)[C@@H](O)[C@H]2O)n1`, the glutamate uptake change in assay [1] turned out to be 14.1%. Besides, the inclusion score in assay [2] came out at 1.5. The aggregation suppression score in assay [3] stood at 1.25. Besides, in assay [4], the period change was 0.065 h (inactive). Further, the parasite load remaining in assay [9] is 64.8% (inactive) and 245% (inactive) and 27% (inactive). Further, in [9], the viability is 80.3% and 108% and 67%. Besides, in assay [6], the inhibition was -6% (inactive). Further, the fluorescence ratio (interference) in [7] was 0.9 (inactive). The nuclear beta-catenin stimulation in assay [8] (at 10 µM) is 1.7% (inactive); in assay [8] (stimulation, at 2 µM), 2.6%.

For `Cc1cccc(N(C)C(=S)Oc2ccc3ccccc3c2)c1`, in [1], the glutamate uptake change is -6.25%. In [2], this molecule registered an inclusion score of 2. This molecule also displayed an aggregation suppression score in [3] of 0.257. The survival in assay [5] was 27.3 (inactive). In addition, the nuclear beta-catenin stimulation in assay [8] (at 10 µM) is -0.1% (inactive); in assay [8] (stimulation, at 2 µM), 1.3%.

For `O=C1c2ccccc2C(=O)C1c1ccccc1`, in assay [1], the glutamate uptake change worked out at 6.38%. Also, in [2], the inclusion score worked out at 2. The aggregation suppression score in assay [3] was 0.588. Besides, the survival in [5] is 8.58 (inactive). Besides, the nuclear beta-catenin stimulation was 0.3% (inactive) in assay [8] (at 10 µM) and 0.6% in assay [8] (stimulation, at 2 µM).

`O=C(O)CCCCCCCC(=O)O`: the glutamate uptake change in assay [1] was 4.35%. This molecule came in with an inclusion score in assay [2] of 2. The same molecule yielded an aggregation suppression score in assay [3] of 0.919. In addition, the period change in [4] is 0.115 h (inactive). Moreover, in assay [9], the parasite load remaining is 102% (inactive) and 78.4% (inactive); the viability is 69% and 83.5%. For the same molecule, in [6], the inhibition was 0% (inactive). Moreover, the fluorescence ratio (interference) in assay [7] was 0.9 (inactive). In assay [8] (at 10 µM), the nuclear beta-catenin stimulation was 0.3% (inactive). The nuclear beta-catenin stimulation in [8] (stimulation, at 2 µM) is -0.5%.

`NC[C@H](O)c1ccc(O)c(O)c1`: the glutamate uptake change in [1] was 21.3%. Moreover, the inclusion score in assay [2] was found to be 2. Also, the aggregation suppression score in assay [3] came to 1.39. The period change in assay [4] is 0.04 h (inactive). Also, in assay [6], the inhibition was -4% (inactive). Moreover, in assay [7], the fluorescence ratio (interference) was 0.9 (inactive). Further, the nuclear beta-catenin stimulation was -1.8% (inactive) in assay [8] (at 10 µM) and -1.5% in assay [8] (stimulation, at 2 µM).

Consider `NCCCC[C@H](N[C@@H](CCc1ccccc1)C(=O)O)C(=O)N1CCC[C@H]1C(=O)O`, for which, in [1], the glutamate uptake change is 1.96%. The molecule further gave an inclusion score in assay [2] of 2. Also, the aggregation suppression score in assay [3] came out at 0.836. In [5], the survival is 16.8 (inactive). Besides, the nuclear beta-catenin stimulation in assay [8] (at 10 µM) is 0.4% (inactive); in assay [8] (stimulation, at 2 µM) it was 0.9%.

For `NS(=O)(=O)c1cc2c(cc1Cl)NC(C1CC3C=CC1C3)NS2(=O)=O` (stereo not drawn), the glutamate uptake change in [1] was 1.35%. The inclusion score in assay [2] amounted to 2. This molecule also gave an aggregation suppression score in assay [3] of 0.424. Moreover, the period change in assay [4] was 0.225 h (inactive). In addition, in [9], the parasite load remaining was 56.1% (inactive) and the viability amounted to 133%. Further, in assay [6], the inhibition is -1% (inactive). For the same molecule, the fluorescence ratio (interference) in [7] is 1 (inactive). Moreover, in assay [8] (at 10 µM), the nuclear beta-catenin stimulation is 0.8% (inactive). For the same molecule, the nuclear beta-catenin stimulation in assay [8] (stimulation, at 2 µM) was 0%.

As to `NC(Cc1ccc(Cl)cc1)C(=O)O` (stereo not drawn), the glutamate uptake change in assay [1] is -15.1%. The molecule also yielded an inclusion score in assay [2] of 2. The molecule also had an aggregation suppression score in assay [3] of 1.23. Besides, in assay [4], the period change was -0.015 h (inactive). In addition, the inhibition in assay [6] was -3% (inactive). Further, the fluorescence ratio (interference) in assay [7] was 1 (inactive). The nuclear beta-catenin stimulation in [8] (at 10 µM) was 1.4% (inactive); in [8] (stimulation, at 2 µM), 2.1%.
